Results filed as inconclusive are left out. Values without a mark were called inactive. The call rests on the fitted dose curve; in most records, active means well fitted cell-killing curve with a large enough effect in the repeat runs; inconclusive means weak or mixed curves; inactive means no such curve, though single readings can be large or run the other way.
Assay: qHTS assay to identify small molecule antagonists of the peroxisome proliferator-activated receptor delta (PPARd) signaling pathway - cell viability counter screen (AID 743213); further: nearly all actives have a fitted effect of over 50% in size
Details: PPARd-bla HEK293H viability, CellTiter-Glo luminescence, 17 h; series mostly up to 62 µM; viability change, negative = cytotoxic: at the top concentration
From the text: U.S. Tox21 Program National Center for Advancing Translational Sciences [NCATS] NIH Chemical Genomics Center [NCGC] U.S. Environmental Protection Agency [EPA] National Institutes of Environmental Health Sciences [NIEHS] National Toxicology Program [NTP] U.S. Food and Drug Administration [FDA] Tox21 Assay Overview: The peroxisome proliferator-activated receptors (PPARs) are lipid-activated transcription factors of the nuclear receptor superfamily with three distinct subtypes namely PPAR alpha, PPAR delta (PPARd) and PPAR gamma. All these subtypes heterodimerizes with Retinoid X receptor (RXR) and have different physiological functions. […] To identify the compounds that inhibit PPAR-delta signaling, GeneBLAzer PPAR delta UAS-bla HEK293H cell line (Invitrogen, Carlsbad, CA, USA) containing a beta-lactamase reporter gene under the control of an Upstream Activator Sequence (UAS) was used to screen the Tox21 compound library. The cytotoxicity of the Tox21 compound library against the PPARd-bla cell line was tested in parallel by measuring the cell viability using CellTiter-Glo assay (Promega, Madison, WI) in the same wells.
Tox21 Assay Protocol Summary: PPARd-bla cells were dispensed at 3000 cells/5uL/well in 1536-well black wall/clear bottom plates using a Multidrop Combi (Thermo Fisher Scientific, Waltham, MA) dispenser. After the assay plates were incubated at 37 C and 5% CO2 for 5 h, 23 nL of compounds dissolved in DMSO, positive controls or DMSO only was transferred to the assay plate by a Pintool station (Kalypsys, San Diego, CA), followed by addition of 1ul L165041 (300 nM, final concentration in the wells). The assay plates were incubated at 37 C for 17 h, and then 1 uL of LiveBLAzerTM B/G FRET substrate was added using a Bioraptr Flying Reagent Dispenser (FRD) workstation (Beckman Coulter, Indianapolis, IN, USA). The assay plates were incubated at room temperature for 2 h and fluorescence intensity was measured by an Envision plate reader (PerkinElmer, Shelton, CT). For cell viability readout that measures cytotoxicity, 3 ul/well of CellTiter-Glo reagent was added into the assay plates using a Bioraptr FRD. After 30 min incubation at room temperature, the luminescence intensity in the plates was measured using a ViewLux plate reader (PerkinElmer).
On the % scale 0 is the no-effect control and ±100 the full control effect.

In order of rising “viability change, negative = cytotoxic” value:
1. C#CCN1C(=O)COc2cc(F)c(N3C(=O)C4=C(CCCC4)C3=O)cc21  -22%
2. O=C(Nc1ccccc1)N(Cc1ccc(Cl)cc1)C1CCCC1  -21.2%
3. COC(=O)COc1ccc(Cl)cc1Cl  -18.5%
4. C=CCC1=C(C)[C@@H](OC(=O)[C@@H]2[C@@H](C=C(C)C)C2(C)C)CC1=O  -16.8%
5. CC(Oc1ccc(Oc2ncc(C(F)(F)F)cc2Cl)cc1)C(=O)O (stereo not given)  -16.7%
6. O=C(Nc1ccccc1)c1ccccc1I  -5.35%
7. CCOC(=O)N(C)C(=O)CSP(=S)(OCC)OCC  -5.31%
8. c1ccc(N2CCNCC2)cc1  -2.7%
9. Cc1cc(C)c(C(=O)P(=O)(C(=O)c2c(C)cc(C)cc2C)c2ccccc2)c(C)c1  -1.96%
10. CCS(=O)(=O)CCSP(=O)(OC)OC  -1.51%
11. c1coc(-c2nc3ccccc3[nH]2)c1  -0.426%
12. COP(=S)(OC)Oc1ccc(S(N)(=O)=O)cc1  -0.16%
13. C[C@@H]1CN(C2CCC(C#N)(c3ccc(F)cc3)CC2)CC[C@]1(C(=O)O)c1ccccc1 (stereo not given in full)  0.423%
14. O=[N+]([O-])c1cc(Cl)c(Cl)c(Cl)c1  0.781%
15. Nc1cnn(-c2ccccc2)c(=O)c1Cl  0.944%
16. O=CNC(N1CCN(C(NC=O)C(Cl)(Cl)Cl)CC1)C(Cl)(Cl)Cl (stereo not given)  1.48%
17. O=NN1CCCCC1  1.99%
18. COP(=S)(OC)Oc1c(Cl)cc(C)cc1Cl  2.63%
19. CC1COC2(c3ccccc3Cl)c3cc(Cl)ccc3NC(=O)CN12 (stereo not given)  2.88%
20. O=P(O)(Oc1ccccc1)Oc1ccccc1  3.78%
21. COc1cc(OC)nc(NC(=O)NS(=O)(=O)c2ncccc2OCC(F)(F)F)n1  3.88%
22. O=C1CN=C(c2ccccc2)c2cc([N+](=O)[O-])ccc2N1  4.13%
23. CCCCCCI  5.1%
24. Cc1ccccc1CO[C@@H]1C[C@@]2(C(C)C)CC[C@]1(C)O2  6.02%
25. ClC(Br)Br  7.21%
26. CC(=O)Nc1cc([As](=O)(O)O)ccc1O  8.12%
27. COC(=O)c1c(C(F)F)nc(C(F)(F)F)c(C2=NCCS2)c1CC(C)C  12.9%
28. O=C1OC(c2ccc(O)c(S(=O)(=O)O)c2)(c2ccc(O)c(S(=O)(=O)O)c2)c2c(Br)c(Br)c(Br)c(Br)c21  13.5%
29. NC1=NC(=O)C(c2ccccc2)O1 (stereo not given)  18.2%
30. CSc1ccc(C(=O)C(C)(C)N2CCOCC2)cc1  22.1%
31. CCN(CC)c1nc(C)cc(OP(=S)(OC)OC)n1  24.7%

In order of rising “viability change, negative = cytotoxic” value:
1. CCC#N  -18% [at 80.4 µM]
2. ClC(Cl)(Cl)C(Cl)(Cl)Cl  -2.27% [at 80.4 µM]
3. ClCC(Cl)Cl  3.95% [at 80.4 µM]
4. CCCCC(=O)Cl  7.54% [at 80.4 µM]
5. O=[N+]([O-])c1cccc2c([N+](=O)[O-])cccc12  8.17% [at 80.4 µM]
6. ClC(Cl)C(Cl)Cl  10.4% [at 80.4 µM]
7. CC(=O)C(Cl)Cl  13.3% [at 80.4 µM]
8. N#Cc1ccncc1  16.1% [at 80.4 µM]
9. C[C@]1(O)CC[C@H]2[C@@H]3CCC4=CC(=O)CC[C@]4(C)[C@@]3(F)[C@@H](O)C[C@@]21C  17.9% [at 80.4 µM]

Reference: PubChem BioAssay (Tox21)
